The structures appear in SMILES notation. About 2,100 (0.66%) of roughly 320,000 compounds were called active. Roughly 53% stayed inconclusive and do not appear here. This is one part of a sample in which actives are shown more often than they occur. Calls come from the whole dose curve; as a rule, active = well fitted inhibition curve with a large enough effect in the signal ratio, with a control signal flat (not every such curve was filed as active); inconclusive = small, poorly fitted or top-dose-only effect, or effect the other way, or a change in a side signal; inactive = flat fitted curve, though single readings scatter; the % refers to the signal ratio.
Potency is the fitted concentration of half-maximal effect.

A short description of the assay: qHTS Assay for Lipid Storage Modulators in Drosophila S3 Cells.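 For cell number change: cells counted by Cell Tracker Red CMTPX staining in the red channel.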 For lipid storage change, negative = inhibition: % is set by controls: 0 for no effect and ±100 for the full control effect. Particulars: BODIPY lipid droplet fluorescence, 18-24 h, cells fed with added oleic acid; cell number change: measured here: cell count max response; series mostly up to 46.1 µM. Put shortly:
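Laser-scanning cytometry quantifies lipid droplet accumulation (500–530 nm total intensity; droplet/cell object ratio) in oleic acid-fed (400 uM added) Drosophila S3 cells treated with a concentration series. 20 uM Triacsin C defined 100% inhibition.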
`CCCOc1cccc(C(=O)N(Cc2ccco2)C2CCS(=O)(=O)C2)c1` (stereo not drawn): the Potency result was “inactive” and the cell number change was -9.39%.
For `O=S(=O)(/N=C(/c1ccc(F)cc1)N1CCCCC1)c1ccc(Cl)cc1`, the Potency result is “inactive” and the cell number change is -6.48%.
Take `CCOC(=O)C1CCCCN1Cc1ccc(C(F)(F)F)cc1` (stereo not drawn): the Potency was 6.51 µM (active) and the cell number change was -25.6%.
The corresponding values for `COc1ccc(NC(=O)C2C3C=CC4(O3)C2C(=O)N(CCN2CCCCC2C)C4C(=O)NC2CCCC(C)C2C)cc1` (stereo not drawn) are “inactive” and -11.9%.
Take `COc1ccccc1CNC(=O)CCS(=O)(=O)c1ccc2c(c1)CC(C)N2C(=O)C1CC1` (stereo not drawn): the Potency entry is “inactive” and the cell number change is -19.6%.
As to `Cc1cccc(CNC(=O)c2cc(S(=O)(=O)N3CCOCC3)cn2C)c1`, the Potency result was “inactive” and the cell number change was found to be 14.6%.
The corresponding values for `Cc1nc(N2CCCCC2)sc1C(=O)c1cccc([N+](=O)[O-])c1` are “inactive” and -2.77%.
As to `CCCNC(=O)Cn1c(=O)n(CC(=O)N2CCCCC2)c(=O)c2sccc21`, the Potency result is “inactive” and the cell number change was determined as -0.943%.
The corresponding values for `c1ccc(Cc2ccc(OCCn3ccnc3)cc2)cc1` are 3.66 µM (active) and -8.07%.
The matching figures for `COCCNc1nc(-c2ccccc2)nc2ccccc12`: “inactive” and -1.08%.
Consider `COC(=O)c1cn(CC(=O)Nc2ccccc2C)c2ccccc12`, for which the Potency result was “inactive” and the cell number change was found to be 8.8%.
Take `COc1ccc(CC(=O)OCC(=O)Nc2ccc3c(c2)OCCO3)cc1OC`: the Potency entry was “inactive” and the cell number change was determined as 3.44%.
For `COc1cccc(C(=O)Nc2cccc(OC(C)=O)c2)c1`, the Potency entry was “inactive” and the cell number change was determined as -9.37%.
Regarding `O=C(NC12CC3CC(CC(C3)C1)C2)c1cnccn1`, the Potency result is “inactive” and the cell number change is 3.24%.
For `CN(C)C(=O)C(OC(=O)c1ccc2ccccc2n1)c1ccccc1` (stereo not drawn), the Potency entry is “inactive” and the cell number change was 16.5%.
The corresponding values for `COc1ccc(/C=C/C(=O)OCC(=O)c2c[nH]c3ccccc23)cc1` are “inactive” and 4.45%.
With `Cc1ccc(CC(=O)N2CCN(c3ccc([N+](=O)[O-])cc3)CC2)cc1`, the Potency is 7.31 µM (active) and the cell number change is 10.2%.
Regarding `O=C(Cn1c(=O)c2cccn2c2ccccc21)NCCc1ccc(Cl)cc1`, the Potency result was “inactive” and the cell number change was 23.3%.
Consider `CCc1noc(C)c1C(=O)Nc1ccc(F)c(F)c1F`, for which the Potency result is “inactive” and the cell number change is -3.41%.
The corresponding values for `Nc1ccc(S(=O)(=O)c2ccc(N)c(N)c2)cc1` are “inactive” and 15.7%.
Regarding `CCCC1(C(=O)OCC)NC(c2ccc(O)cc2)C2C(=O)N(c3ccc4c(c3)OCCO4)C(=O)C21` (stereo not drawn), the Potency was 18.4 µM (active).
Take `Nc1nnnn1CC(=O)OCc1cccc(Br)c1`: the Potency is 2.06 µM (active) and the cell number change was 4.89%.
Turning to `CC(=O)OCn1nnc2ccccc2c1=O`, the Potency result is “inactive” and the cell number change was determined as 12.3%.
For `O=C(O)c1nn(CC(=O)N2CCN(c3ncc(C(F)(F)F)cc3Cl)CC2)c(=O)c2ccccc12`, the Potency was 0.82 µM (active) and the cell number change was -1.8%.
Regarding `O=c1[nH]c2ccccc2nc1Cc1ccc(Cl)cc1`, the Potency entry is “inactive” and the cell number change is 6.67%.
For `CN(C)S(=O)(=O)N1CCN(c2cc(Cl)ccc2Cl)CC1`, the Potency result was “inactive” and the cell number change is -20.4%.
The matching figures for `COc1cccc(C(=O)Nc2nc3ccccc3[nH]2)c1`: “inactive” and 17.8%.
Regarding `Cc1ccc(NC(=S)N2CCN(Cc3ccccc3)CC2)c(C)c1`, the Potency result is “inactive” and the cell number change stood at 7.65%.
For `CC1CC(C)CN(CCCNC(=O)c2ccc(N3CCCC3=O)cc2)C1` (stereo not drawn), the Potency entry was “inactive” and the cell number change was -12.7%.
Consider `Cc1ccc(C(=O)OCC(=O)N2CCOCC2)cc1`, for which the Potency result was “inactive” and the cell number change came to -0.794%.
As for `C/C(=N\NC(=O)c1c(C)nc2ccccn12)c1ccc(O)cc1O`, the Potency was 5.8 µM (active) and the cell number change came out at 6.25%.
The corresponding values for `CN(C)c1ccc(C(=O)N2CCCC(CCC(=O)N3CCN(c4ccccn4)CC3)C2)cc1` (stereo not drawn) are “inactive” and -25.3%.
Turning to `CCn1c(SCC(=O)N(C)C2CCS(=O)(=O)C2)nnc1-c1ccccc1` (stereo not drawn), the Potency entry is “inactive” and the cell number change worked out at -11.5%.
`CC(=O)Nc1ccc(S(=O)(=O)NC(CC(=O)NC2CCCCC2C)C(C)C)cc1` (stereo not drawn): the Potency entry was “inactive”.
As to `Cc1cccn2c(CN(C)CC3Cc4ccccc4O3)c(C(=O)N3CCCCC3)nc12` (stereo not drawn), the Potency entry was “inactive” and the cell number change was -1.06%.
As for `Cc1ccsc1C(=O)OCC(=O)NCCNC(=O)COC(=O)c1sccc1C`, the cell number change was 12.8% and the lipid storage change, negative = inhibition is -4.96% [at 0.0737 µM] (inactive).
`O=C(CN1CCN(Cc2ccccc2)CC1)N1CCN(c2ccccc2)CC1`: the Potency result was “inactive” and the cell number change came out at 9.09%.
For the compound `O=C(NCCN1CCN(C(=O)c2cccc([N+](=O)[O-])c2)CC1)C(=O)NCc1ccc(Cl)cc1`, the Potency was 6.51 µM (active) and the cell number change was -18.5%.
For the compound `COc1ccc(OC)c(NC2=NC3(CCCC3)N=C(N)N2)c1`, the Potency result was “inactive” and the cell number change worked out at -7.97%.
In the case of `CSc1cccc(NC(=O)N2CCc3ccc(NC(=O)c4ccccn4)cc3C2)c1`, the Potency entry is “inactive” and the cell number change was -11.2%.
For the compound `O=C(Nc1nc(-c2cccs2)cs1)c1ccc([N+](=O)[O-])o1`, the Potency was 2.06 µM (active) and the cell number change is -9.47%.
`O=C(Nc1ccc(Cl)c(Cl)c1)Nc1ccon1`: the Potency is 10 µM (active).
As for `COc1ccc(/C=C2\SC(=S)N(CCC(=O)Nc3cccc(O)c3)C2=O)cc1OC`, the Potency result is “inactive” and the cell number change is -7.94%.
In the case of `CCC(=O)N(c1ccc(C(=O)O)cc1)c1nc(-c2ccc(OC)cc2)c(C)s1`, the Potency result is “inactive” and the cell number change was -9.44%.
In the case of `Cc1ccc(NC(=O)CSc2nnc(N)s2)cc1S(=O)(=O)N1CCCCC1`, the Potency result is “inactive” and the cell number change was -23.8%.
On to `COc1ccc([N+](=O)[O-])cc1NC(=S)NC(C)=O`, for which the Potency result was “inactive” and the cell number change is 0.615%.
On to `COc1ccccc1/C=C/C(=O)OCC(=O)c1cc(C)n(C)c1C`, for which the Potency is 1.3 µM (active) and the cell number change was -22.1%.
Turning to `N=c1oc2ccccc2cc1C(=O)Nc1ccccc1`, the Potency result is “inactive” and the cell number change turned out to be 8.78%.
For the compound `Cc1ccc2nc3sc(-c4nnc(-c5ccccc5[N+](=O)[O-])o4)c(N)c3cc2c1`, the Potency result is “inactive”.
Regarding `O=C(CNc1ccc(F)cc1)N/N=C/c1c(O)ccc2ccccc12`, the Potency entry was “inactive” and the cell number change was -11.6%.
Take `O=C(CN(C(=O)CCC(=O)Nc1nccs1)c1ccc2c(c1)OCO2)NCc1ccccc1`: the Potency entry was “inactive”.
For `CC(=O)Nc1ccc(C(=O)OCC(=O)N2CCC(Cc3ccccc3)CC2)cc1`, the Potency was 2.91 µM (active) and the cell number change was -6.23%.
With `COc1ccccc1NC(=O)CCNS(=O)(=O)c1ccc2c(c1)CC(C)N2C(=O)C1CC1` (stereo not drawn), the Potency entry was “inactive” and the cell number change is 3.62%.
Consider `c1ccc(C(c2ccccc2)N2CCN(c3ccc4ccccc4n3)CC2)cc1`, for which the Potency entry was “inactive” and the cell number change is 9.37%.
As for `O=C(c1ccccc1)N1CCN(c2ccccc2F)CC1`, the Potency result is “inactive”.
Consider `COc1cc2c(cc1OC)C(C(=O)NCc1cccnc1)C(c1cccnc1)N(C)C2=O` (stereo not drawn), for which the Potency entry was “inactive” and the cell number change is -0.81%.
For the compound `CC(=O)Nc1ccc(S(=O)(=O)NC2=C(N3CCN(c4ccc(F)cc4)CC3)C(=O)c3ccccc3C2=O)cc1`, the Potency entry was “inactive” and the cell number change was 3.49%.

(Values after PubChem BioAssay AID2685 (National Center for Advancing Translational Sciences (NCATS), 2010).)
